From PubChem
PI4K2A block – qHTS for small molecular inhibitors of PI4K2A | Phosphatidylinositol 4-kinase type 2-alpha (Homo sapiens), Q9BTU6 | purified PI4K2A, ADP-Glo luminescence, 1 h; hits give low values | activity change, negative = inhibition, % at 76.9 µM | 0.13% of 420,000 active | AID 1346378, 2018; in the data active = activity change below about -50%; inconclusive = mostly about -30% to -49%
Target sequence (Q9BTU6 whole entry, looked up): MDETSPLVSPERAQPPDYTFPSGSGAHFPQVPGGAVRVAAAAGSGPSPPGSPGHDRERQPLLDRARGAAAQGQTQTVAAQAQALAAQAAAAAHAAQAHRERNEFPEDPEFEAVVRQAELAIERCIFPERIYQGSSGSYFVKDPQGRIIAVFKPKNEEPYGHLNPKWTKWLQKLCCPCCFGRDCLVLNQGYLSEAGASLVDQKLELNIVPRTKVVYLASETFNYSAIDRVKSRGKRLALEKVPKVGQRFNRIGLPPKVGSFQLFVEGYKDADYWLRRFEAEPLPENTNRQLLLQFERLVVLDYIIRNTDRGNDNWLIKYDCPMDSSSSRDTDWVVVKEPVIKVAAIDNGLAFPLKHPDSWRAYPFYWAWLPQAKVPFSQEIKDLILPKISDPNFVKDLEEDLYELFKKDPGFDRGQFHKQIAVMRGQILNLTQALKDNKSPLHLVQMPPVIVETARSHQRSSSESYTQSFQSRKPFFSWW
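ADP-Glo luminescence measured ADP generated by PI4K2A enzyme (4 ug/mL before mixing) with 1.2 mM PI substrate (pre-mix) and 300 microM ATP (pre-mix). Tris pH7.5 buffer with MgCl2, Triton X-100; 1 h reaction at ambient temperature.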
KB-3-1 tox – qHTS assay for MDR1-selective chemotherapeutics: Primary screen using the parental adenocarcinoma cell KB-3-1. 1.4% of 400,000 active. Potency, µM (top dose mostly 46.1 µM), usual class: cytotoxic. KB-3-1 viability, CellTiter-Glo ATP luminescence, 72 h; note: nearly all actives have a fitted effect of over 60% in size
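Using CellTiter-Glo luminescence, growth of non-resistant KB-3-1 adenocarcinoma cells is assessed 72 h after pin-tool compound addition at 37 °C. Normalized responses across the concentration series yield fitted curves.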
Nrf2 block – Nrf2 qHTS screen for inhibitors; 2.1% of 360,000 active; Potency, µM (doses to about 46 µM), usual class: inhibitors; AID 504444, 2011; A549 ARE-Fluc reporter, luciferase luminescence, 18-24 h; note: nearly all actives have a fitted effect of over 60% in size
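Nrf2 activity is the BugLite luminescence, read 15 min after reagent at room temperature, following CellTiter-Fluor cytotoxicity readout (30 min, 37C). Compound titrations were applied for 18-24 h to 5000 A549 ARE_Fluc cells/well in 5% FBS OPTI-MEM.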
A549 tox – Nrf2 qHTS screen for inhibitors: counterscreen for cytotoxicity; A549 ARE-Fluc cells, CellTiter-Fluor viability, 18-24 h; AID 504648, 2011; Potency, µM (series often up to 46 µM), usual class: inhibitors; 0.16% of 390,000 active
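A549 ARE_Fluc cells in 5% FBS OPTI-MEM were exposed to compounds in concentration-response for 18-24 h at 37 deg C. Viability was read by CellTiter-Fluor fluorescence (Ex 405/Em 525) after 30 min, before the luciferase read.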
KB-V1 cytotox – qHTS assay for MDR1-selective chemotherapeutics: Primary screen using the drug-selected MDR subline cells KB-V1; KB-V1 MDR cells viability, CellTiter-Glo, 72 h; Potency, µM (top dose mostly 46.1 µM), most hits filed as cytotoxic; 3.4% of 400,000 active; note: nearly all actives have a fitted effect of over 60% in size
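Following 72 h at 37 degrees C with compound, KB-V1 cell viability was read by CellTiter-Glo luminescence, medium being phenol-red-free DMEM plus 10% FBS; concentration-response parameters came from normalized, curve-fitted qHTS data.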
Giardia killer – Small Molecules that selectively kill Giardia lamblia: qHTS; Giardia lamblia trophozoite viability; activity change, % at 7.66 µM, hits read low; 0.15% of 340,000 active; AID 540267, 2011; in the data active = activity change below about -80%; inconclusive = between about -30% and that limit;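 note: parasites exposed to compound for two days anaerobically before the ATP read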
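Luminescent ATP signal served as the viability read-out, measured 15-30 min after adding ATP detection reagent to trophozoites that had been incubated with compounds for 48 hrs at 37 deg C anaerobically at 100 cells/well.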
Large screens that a line does not name were inactive; ! = not confirmed by another sample. Hits are enriched below; roughly 5.7% of the tested compounds scored in any of these assays. Unless noted, calls come from the whole dose curve; as a rule, active = well fitted curve in the direction sought with a large enough effect; inconclusive = small, poorly fitted or top-dose-only effect, or another doubt; inactive = no such curve, though single readings can be large; an effect the other way counts as inactive or inconclusive.

CCc1cccc2c(C(=O)CN3C(=O)NC(C)(c4cccc5ccccc45)C3=O)c[nH]c12 (stereo not given)	KB-3-1 tox inconclusive, Nrf2 block inconclusive, A549 tox inconclusive, KB-V1 cytotox 23µM
CCC(C(=O)NC1CCCC1)N(Cc1cccs1)C(=O)Cn1nnc(-c2ccc(OC)c(OC)c2)n1 (stereo not given)	Nrf2 block inconclusive
O=C(/C=C/c1ccccc1)OCc1ccccc1	none (no result: KB-3-1 tox, Nrf2 block, A549 tox, KB-V1 cytotox, Giardia killer)
Cc1ccc(N2C(=O)C3C(C2=O)C(C(=O)c2ccc(Cl)cc2)N2CCCC32)cc1 (stereo not given)	KB-V1 cytotox inconclusive
NC(=O)/C=C\C(=O)Nc1cccc(C(F)(F)F)c1	Nrf2 block 1.8µM
Cc1cccc(Cn2c(O)c(N=NC(=S)Nc3ccccc3F)c3ccccc32)c1	KB-3-1 tox inconclusive, Nrf2 block 5.8µM, A549 tox inconclusive, KB-V1 cytotox inconclusive
CCOC(=O)[C@]12CCCC3=C1N(CCC3)C(=O)[C@@H](CC(=O)NCc1ccc(C)o1)C2	none (no result: KB-3-1 tox, Nrf2 block, A549 tox, KB-V1 cytotox, Giardia killer)
C#CC(=O)N(c1cc(OC)ccc1OC)C(C(=O)NC1CCCC1)c1cccs1 (stereo not given)	KB-3-1 tox 15µM, Nrf2 block 10µM, A549 tox inconclusive, KB-V1 cytotox inconclusive
COc1ccc(C(=O)NC(=S)NNC(=O)COc2ccccc2)cc1	KB-3-1 tox inconclusive, Nrf2 block inconclusive, KB-V1 cytotox inconclusive
c1ccc(-c2c[nH]c3[n+]2CCCCC3)cc1	KB-V1 cytotox inconclusive (no result: Nrf2 block)
COc1ccccc1CCC[C@@H](CCS(=O)(=O)C(C)C)CC1CCCCC1	none (no result: KB-3-1 tox, Nrf2 block, A549 tox, KB-V1 cytotox, Giardia killer)
CS(=O)(=O)N1c2ccccc2C[C@H]1Cc1cc2ccccc2o1	none (no result: KB-3-1 tox, Nrf2 block, A549 tox, KB-V1 cytotox, Giardia killer)
Cc1ccc(Cc2c(C)nc3nc(SCC(=O)NCc4ccco4)nn3c2C)cc1	KB-3-1 tox 4.6µM, A549 tox inconclusive, KB-V1 cytotox 8.2µM
CC12CCC(=O)C=C1CCC1C2C(O)CC2(C)C1CCC21OCC1=O (stereo not given)	Nrf2 block inconclusive
NC(=O)c1c(NC(=O)C2CCCO2)sc2c1CCCC2 (stereo not given)	KB-V1 cytotox 15µM!
COc1cc(C(=O)OCC(=O)N2CCN(S(=O)(=O)c3ccc(C)cc3C)CC2)c([N+](=O)[O-])cc1OC	KB-V1 cytotox 9.2µM
Cc1ccc(-c2nnn(CC(=O)N(Cc3ccccc3)C(C(=O)NC3CCCC3)c3ccncc3)n2)o1 (stereo not given)	A549 tox inconclusive, KB-V1 cytotox 21µM (no result: Nrf2 block)
Cc1ccc(OCCN2CCN(c3nc(NCc4ccco4)c4ccccc4n3)CC2)cc1	KB-3-1 tox inconclusive, Nrf2 block inconclusive, A549 tox inconclusive, KB-V1 cytotox 16µM
OCCN(CCO)c1nc2ccccc2[nH]1	none
COc1cccc(C2(C)NC(=O)N(CC(=O)c3cc(C)n(C4CC4)c3C)C2=O)c1 (stereo not given)	KB-V1 cytotox 16.4µM
CC1CCN(c2ccc(-c3cccs3)nn2)CC1	PI4K2A block -57.0, Nrf2 block inconclusive, KB-V1 cytotox inconclusive, Giardia killer -93.7
CCOC(=O)CC[C@H]1CC[C@]2(CCCN(C(=O)c3ccc4ccccc4n3)C2)O1	none (no result: KB-3-1 tox, Nrf2 block, A549 tox, KB-V1 cytotox, Giardia killer)
CCN(CC)C(=O)c1ccc2nc(-c3ccccc3)c(-c3ccccc3)nc2c1	KB-3-1 tox inconclusive, Nrf2 block inconclusive, KB-V1 cytotox 4.1µM
COc1ccc(OC)c(C(C)NC(=O)c2ccc(Br)cc2)c1 (stereo not given)	KB-V1 cytotox 16µM
Cc1c(Br)c([N+](=O)[O-])nn1CC(=O)N1CCc2ccccc2C1	KB-V1 cytotox 16µM
O=C(CSc1ccc(S(=O)(=O)N2CCCC2)cn1)Nc1ccc([N+](=O)[O-])cc1C(F)(F)F	KB-3-1 tox inconclusive, KB-V1 cytotox 5.17µM
O=C1CN(C(=O)CSc2nc(-c3ccc(Cl)cc3)cs2)c2ccccc2N1	KB-3-1 tox inconclusive, Nrf2 block 23µM
Cc1ccc(C)c(NC(=O)COc2coc(CN3CCc4ccccc4C3)cc2=O)c1	Nrf2 block 10µM, KB-V1 cytotox inconclusive
